Data on 35 molecules can be found in PubChem BioAssay (EPA / NIEHS).

Several values for one entry are separate records, joined by “and”; a condition that tells them apart may be missing. Equal entries are not always repeated. Inconclusive results are not listed. Activity calls are given as the source filed them. How the source made its calls: active means hit-call score of the fitted dose curve at least 0.9, where 1 is the maximum; inconclusive means response in the unintended direction; inactive means score below 0.9.

Chain of Cellular tumor antigen p53 (Homo sapiens) (P04637 whole entry, looked up): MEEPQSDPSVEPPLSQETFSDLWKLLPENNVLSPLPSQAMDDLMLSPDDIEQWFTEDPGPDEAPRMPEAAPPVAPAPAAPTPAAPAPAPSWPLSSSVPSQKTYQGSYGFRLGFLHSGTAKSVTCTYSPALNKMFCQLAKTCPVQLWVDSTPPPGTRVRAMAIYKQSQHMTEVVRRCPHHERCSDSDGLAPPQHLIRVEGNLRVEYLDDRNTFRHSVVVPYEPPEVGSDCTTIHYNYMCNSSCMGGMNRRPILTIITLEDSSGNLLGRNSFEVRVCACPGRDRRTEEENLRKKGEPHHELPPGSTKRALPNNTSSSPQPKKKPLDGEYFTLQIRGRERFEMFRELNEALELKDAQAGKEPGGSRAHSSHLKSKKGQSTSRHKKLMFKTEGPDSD

For one assay, the target named is Cellular tumor antigen p53 (Homo sapiens) (UniProt P04637). The assay can be described thus: TOX21_p53_BLA_p3_ratio: Tox21 HCT-116 p53 Agonism Beta-lactamase Assay, Ratio, Phase 3 (AID 2283596). Put shortly:
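HCT116 p53-bla cells (4000/well) given compound in DMSO (217-fold dilution) after 5 h, incubated 16 h at 37C. CCF4-AM substrate 2 h at room temperature; 460/530 nm emission ratio, gain fitted against DMSO.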
On to `Oc1ccc2ccccc2c1`, for which the result was inactive.

As for `CCCCCCCCN(C)CCCCCCCC`, the result was inactive.

As for `Cc1oc2c(NC(=O)c3c(Cl)cccc3Cl)cccc2c1C(C)(C)O`, the result was inactive.

As to `CCCCCCCC[Si](OCC)(OCC)OCC`, the outcome was inactive.

Consider `Clc1cc(Cl)c2c(c1)N=C1CCCCCN1C2`, for which the result was inactive.

For the molecule `c1ccc2ccccc2c1`, the outcome was inactive.

Consider `O=c1[nH]sc2ccccc12`, for which the result was inactive.

Regarding `CCCCCCCCCCCO`, the result was inactive.

For the molecule `CN(C)c1ccc(C(=C2C=CC(=[N+](C)C)C=C2)c2ccc(N(C)C)cc2)cc1`, the AC50 was 9.02 µM (active) and 31.5 µM (active) and 8.23 µM (active).

On to `CCO[Si](CCCNC(N)=O)(OCC)OCC`, for which the result was inactive.

As to `Cc1ncc(CO)c(CO)c1O`, the result was inactive.

As to `CCOC(=O)O[C@H](C)OC(=O)c1ccc2c(c1)cc(C(=O)NC1CCN(C(C)C)CC1)n2Cc1cc(-c2ccc(Cl)s2)on1`, the AC50 is 81.9 µM (active).

Regarding `CC(O)CC(C)(C)O` (stereo unspecified), the result was inactive.

As for `CC1=CC(=O)/C(=C(/C)O)C(=O)O1`, the result was inactive.

On to `C[C@]12CC[C@@H]3c4ccc(O)cc4CC[C@H]3[C@@H]1CC[C@H]2O`, for which the AC50 is 67.5 µM (active) and 15.8 µM (active).

Consider `c1ccc(C[n+]2cccc3ccccc32)cc1`, for which the outcome was inactive.

On to `CC(C)(C)c1cc(/C=C2\SC(N)=NC2=O)cc(C(C)(C)C)c1O`, for which the outcome was inactive.

Regarding `CC[C@H](NC(=O)c1cc(F)ccc1NS(=O)(=O)c1cccc2cccnc12)c1ccccc1`, the outcome was inactive.

On to `Cc1ccc(C(C)C)cc1`, for which the outcome was inactive.

`CCCCOC(=O)CC(CC(=O)OCCCC)(OC(C)=O)C(=O)OCCCC`: the result was inactive.

For `CCCCCCCCCCCCO`, the outcome was inactive.

With `OCCO`, the outcome was inactive.

For `CCCC(=O)OCCC(C)C`, the result was inactive.

Regarding `O=c1ccc2ccccc2o1`, the result was inactive.

`Cc1cc2c(cc1C(F)(F)F)N(C(=O)Nc1ccc(Oc3cccnc3C)nc1)CC2`: the result was inactive.

Regarding `CC[C@@H]1C[C@H](N(Cc2cc(C(F)(F)F)cc(C(F)(F)F)c2)C(C)=O)c2cc(C(F)(F)F)ccc2N1C(=O)OC(C)C`, the outcome was inactive.

With `O=C1O[C@H]([C@@H](O)CO)C(O)=C1O`, the result was inactive.

Turning to `Cc1occc1C(=O)Nc1ccc(C(=O)N2CCC(F)(F)/C(=C\C(=O)N3CCC(N4CCCCC4)CC3)c3ccccc32)cc1`, the result was inactive.

For `CC(C)(O)c1ccc(CNC(=O)c2cccnc2Oc2ccc3nonc3c2)cc1`, the outcome was inactive.

With `CN1C(=O)CC[C@H]1c1cccnc1`, the result was inactive.

With `O=C=NCCCCCCN=C=O`, the outcome was inactive.

For `O=C(O)c1ccccc1C(=O)OCc1ccccc1`, the outcome was inactive.

Test system in another assay: not listed separately
The assay can be described thus: TOX21_p53_BLA_p4_viability: Viability Assessment in the Tox21 HCT-116 p53 Agonism Beta-lactamase Assay, Phase 4 (AID 2283597).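 Further: hits lower the luminescence signal meaning cytotoxicity.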 In outline: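 We seeded HCT116 p53 reporter cells at 4000/well and waited 5 h. We then added compounds in DMSO at a 217-fold dilution and incubated for 16 h. Viability was read as CellTiter-Glo luminescence after 30 min at RT.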
Consider `COc1cccc([C@H](O)C2CCN(CCc3ccc(F)cc3)CC2)c1OC`, for which the call was inactive.

`OC12N=C(c3ccccc3)SC1Cc1cc(Cl)ccc12` (stereo unspecified): the concentration at half-maximal activity (AC50) was 66.6 µM (active).

On to `CCCCCCCCN(C)CCCCCCCC`, for which the result was inactive.

As to `Cc1oc2c(NC(=O)c3c(Cl)cccc3Cl)cccc2c1C(C)(C)O`, the molecule was classed as inactive.

With `Clc1cc(Cl)c2c(c1)N=C1CCCCCN1C2`, the result was inactive.

Regarding `O=C(O)Cn1c(=O)n(Cc2ccc(Br)cc2F)c(=O)c2ccc(Cl)cc21`, the molecule was classed as inactive.

In the case of `O=c1[nH]sc2ccccc12`, the molecule was called inactive.

Turning to `CCCCCCCCCCCO`, the molecule was classed as inactive.

`CN(C)c1ccc(C(=C2C=CC(=[N+](C)C)C=C2)c2ccc(N(C)C)cc2)cc1`: the AC50 is 28.8 µM (active) and 20.6 µM (active) and 14.3 µM (active).

Turning to `Cc1ncc(CO)c(CO)c1O`, the molecule was classed as inactive.

In the case of `CCOC(=O)O[C@H](C)OC(=O)c1ccc2c(c1)cc(C(=O)NC1CCN(C(C)C)CC1)n2Cc1cc(-c2ccc(Cl)s2)on1`, the AC50 is 13.5 µM (active).

Turning to `CC(O)CC(C)(C)O` (stereo unspecified), the molecule was called inactive.

`C[C@]12CC[C@@H]3c4ccc(O)cc4CC[C@H]3[C@@H]1CC[C@H]2O`: the outcome was inactive.

As for `CC(C)(C)c1cc(/C=C2\SC(N)=NC2=O)cc(C(C)(C)C)c1O`, the AC50 was 84.4 µM (active).

On to `CC[C@H](NC(=O)c1cc(F)ccc1NS(=O)(=O)c1cccc2cccnc12)c1ccccc1`, for which the molecule was called inactive.

For `Cc1ccc(C(C)C)cc1`, the result was inactive.

Take `CCCCOC(=O)CC(CC(=O)OCCCC)(OC(C)=O)C(=O)OCCCC`: the outcome was inactive.

`OCCO`: the molecule was called inactive.

In the case of `CCCC(=O)OCCC(C)C`, the call was inactive.

For the molecule `O=c1ccc2ccccc2o1`, the result was inactive.

As for `Cc1cc2c(cc1C(F)(F)F)N(C(=O)Nc1ccc(Oc3cccnc3C)nc1)CC2`, the molecule was classed as inactive.

`CC[C@@H]1C[C@H](N(Cc2cc(C(F)(F)F)cc(C(F)(F)F)c2)C(C)=O)c2cc(C(F)(F)F)ccc2N1C(=O)OC(C)C`: the result was inactive.

As for `O=C1O[C@H]([C@@H](O)CO)C(O)=C1O`, the call was inactive.

For another assay, the target named is Cellular tumor antigen p53 (Homo sapiens) (UniProt P04637). In words: TOX21_p53_BLA_p5_ratio: Tox21 HCT-116 p53 Agonism Beta-lactamase Assay, Ratio, Phase 5 (AID 2283599). In outline:
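Beta-lactamase reporter ratio (blue 460 nm over green 530 nm, 405 nm excitation) after 2 h CCF4-AM loading, in HCT-116 cells exposed 16 h at 37 C to compounds pinned at 217-fold dilution. Increases relative to DMSO baseline scored.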
For the molecule `COc1cccc([C@H](O)C2CCN(CCc3ccc(F)cc3)CC2)c1OC`, the outcome was inactive.

On to `OC12N=C(c3ccccc3)SC1Cc1cc(Cl)ccc12` (stereo unspecified), for which the result was inactive.

As for `Oc1ccc2ccccc2c1`, the outcome was inactive.

Take `Cc1oc2c(NC(=O)c3c(Cl)cccc3Cl)cccc2c1C(C)(C)O`: the result was inactive.

Regarding `CCCCCCCC[Si](OCC)(OCC)OCC`, the outcome was inactive.

With `Clc1cc(Cl)c2c(c1)N=C1CCCCCN1C2`, the outcome was inactive.

Take `c1ccc2ccccc2c1`: the result was inactive.

`O=C(O)Cn1c(=O)n(Cc2ccc(Br)cc2F)c(=O)c2ccc(Cl)cc21`: the outcome was inactive.

As for `O=c1[nH]sc2ccccc12`, the result was inactive.

For `CCCCCCCCCCCO`, the result was inactive.

In the case of `CN(C)c1ccc(C(=C2C=CC(=[N+](C)C)C=C2)c2ccc(N(C)C)cc2)cc1`, the AC50 is 47.3 µM (active) and 34 µM (active) and 25.4 µM (active).

Regarding `CCO[Si](CCCNC(N)=O)(OCC)OCC`, the result was inactive.

Turning to `Cc1ncc(CO)c(CO)c1O`, the outcome was inactive.

On to `CCOC(=O)O[C@H](C)OC(=O)c1ccc2c(c1)cc(C(=O)NC1CCN(C(C)C)CC1)n2Cc1cc(-c2ccc(Cl)s2)on1`, for which the AC50 is 80.9 µM (active).

For `CC(O)CC(C)(C)O` (stereo unspecified), the result was inactive.

Turning to `CC1=CC(=O)/C(=C(/C)O)C(=O)O1`, the result was inactive.

For `C[C@]12CC[C@@H]3c4ccc(O)cc4CC[C@H]3[C@@H]1CC[C@H]2O`, the AC50 was 73.4 µM (active) and 16.7 µM (active).

Regarding `c1ccc(C[n+]2cccc3ccccc32)cc1`, the result was inactive.

As to `CC(C)(C)c1cc(/C=C2\SC(N)=NC2=O)cc(C(C)(C)C)c1O`, the AC50 was 90.1 µM (active).

Take `CC[C@H](NC(=O)c1cc(F)ccc1NS(=O)(=O)c1cccc2cccnc12)c1ccccc1`: the result was inactive.

In the case of `Cc1ccc(C(C)C)cc1`, the result was inactive.

With `CCCCCCCCCCCCO`, the outcome was inactive.

Turning to `OCCO`, the result was inactive.

For `CCCC(=O)OCCC(C)C`, the result was inactive.

For the molecule `O=c1ccc2ccccc2o1`, the outcome was inactive.

As to `CC[C@@H]1C[C@H](N(Cc2cc(C(F)(F)F)cc(C(F)(F)F)c2)C(C)=O)c2cc(C(F)(F)F)ccc2N1C(=O)OC(C)C`, the result was inactive.

Turning to `O=C1O[C@H]([C@@H](O)CO)C(O)=C1O`, the outcome was inactive.

Take `Cc1occc1C(=O)Nc1ccc(C(=O)N2CCC(F)(F)/C(=C\C(=O)N3CCC(N4CCCCC4)CC3)c3ccccc32)cc1`: the outcome was inactive.

Turning to `CC(C)(O)c1ccc(CNC(=O)c2cccnc2Oc2ccc3nonc3c2)cc1`, the result was inactive.

Regarding `O=C=NCCCCCCN=C=O`, the outcome was inactive.

Take `O=C(O)c1ccccc1C(=O)OCc1ccccc1`: the outcome was inactive.
